{"source": "the supplement of paper PMC10849652", "note": "The full data set covers some 7,900 targets. This sample favours those with a hit. About 0.6% of all pairs of compound and target were hits.", "data": [{"compound": "Cc1cn(-c2cc(NC(=O)c3ccc(C)c(Nc4nccc(-c5cccnc5)n4)c3)cc(C(F)(F)F)c2)cn1 [nilotinib]", "experiment": "log2 fold change, soluble protein after heating vs DMSO (PISA); higher = thermal stabilisation; K562 cells, 10 uM, 30 min; active = over 0.2 and 3.5 SD of the protein, either way, in both replicates (recomputed)", "how_it_was_run": "(§1)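 K562 cells at 2×10^6 cells/mL were treated for 30 min with 10 μM compound, and aliquots were heated for 3 min over 48°C-58°C before pooling. Extraction used PBS with 0.5% NP-40 at 4°C, and soluble protein was the supernatant after 21,000xg for 90 min, measured by TMTpro 16plex LC-MS/MS with channel sums equalised. Thermal stability values, relative to control samples and from duplicates, are log2 fold changes.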", "values": [{"target": "LONP2 (UniProt Q86WA8)", "log2 fold change": "0.26 (inactive)"}, {"target": "KDM3B (UniProt Q7LBC6)", "log2 fold change": "-0.009 (inactive)"}, {"target": "LARP4B (UniProt Q92615)", "log2 fold change": "-0.055 (inactive)"}, {"target": "LDLR (UniProt P01130)", "log2 fold change": "0.041 (inactive)"}, {"target": "IRF2BPL (UniProt Q9H1B7)", "sequence (Q9H1B7 whole entry, looked up)": "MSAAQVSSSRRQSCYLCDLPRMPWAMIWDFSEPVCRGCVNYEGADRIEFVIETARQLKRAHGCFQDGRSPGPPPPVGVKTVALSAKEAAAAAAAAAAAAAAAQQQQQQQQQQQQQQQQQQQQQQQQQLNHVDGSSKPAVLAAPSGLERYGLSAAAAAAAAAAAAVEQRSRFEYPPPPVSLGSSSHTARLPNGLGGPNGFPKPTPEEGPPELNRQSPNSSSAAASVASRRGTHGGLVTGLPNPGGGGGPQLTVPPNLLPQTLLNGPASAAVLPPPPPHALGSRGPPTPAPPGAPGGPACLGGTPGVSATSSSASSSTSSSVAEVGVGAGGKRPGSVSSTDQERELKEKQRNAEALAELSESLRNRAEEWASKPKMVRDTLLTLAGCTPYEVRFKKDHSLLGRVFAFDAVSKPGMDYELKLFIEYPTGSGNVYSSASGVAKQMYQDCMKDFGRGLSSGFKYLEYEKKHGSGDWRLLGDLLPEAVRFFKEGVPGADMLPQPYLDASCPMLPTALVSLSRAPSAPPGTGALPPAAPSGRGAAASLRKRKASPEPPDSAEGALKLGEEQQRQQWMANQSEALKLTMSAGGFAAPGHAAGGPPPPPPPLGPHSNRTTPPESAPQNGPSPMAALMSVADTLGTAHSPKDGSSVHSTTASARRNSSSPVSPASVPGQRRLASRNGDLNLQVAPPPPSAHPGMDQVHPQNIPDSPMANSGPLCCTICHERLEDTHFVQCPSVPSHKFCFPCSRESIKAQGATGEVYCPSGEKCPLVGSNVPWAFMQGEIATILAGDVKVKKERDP", "log2 fold change": "-0.07 (inactive)"}, {"target": "LTN1 isoform 3 (UniProt O94822)", "sequence (O94822 whole entry, looked up)": "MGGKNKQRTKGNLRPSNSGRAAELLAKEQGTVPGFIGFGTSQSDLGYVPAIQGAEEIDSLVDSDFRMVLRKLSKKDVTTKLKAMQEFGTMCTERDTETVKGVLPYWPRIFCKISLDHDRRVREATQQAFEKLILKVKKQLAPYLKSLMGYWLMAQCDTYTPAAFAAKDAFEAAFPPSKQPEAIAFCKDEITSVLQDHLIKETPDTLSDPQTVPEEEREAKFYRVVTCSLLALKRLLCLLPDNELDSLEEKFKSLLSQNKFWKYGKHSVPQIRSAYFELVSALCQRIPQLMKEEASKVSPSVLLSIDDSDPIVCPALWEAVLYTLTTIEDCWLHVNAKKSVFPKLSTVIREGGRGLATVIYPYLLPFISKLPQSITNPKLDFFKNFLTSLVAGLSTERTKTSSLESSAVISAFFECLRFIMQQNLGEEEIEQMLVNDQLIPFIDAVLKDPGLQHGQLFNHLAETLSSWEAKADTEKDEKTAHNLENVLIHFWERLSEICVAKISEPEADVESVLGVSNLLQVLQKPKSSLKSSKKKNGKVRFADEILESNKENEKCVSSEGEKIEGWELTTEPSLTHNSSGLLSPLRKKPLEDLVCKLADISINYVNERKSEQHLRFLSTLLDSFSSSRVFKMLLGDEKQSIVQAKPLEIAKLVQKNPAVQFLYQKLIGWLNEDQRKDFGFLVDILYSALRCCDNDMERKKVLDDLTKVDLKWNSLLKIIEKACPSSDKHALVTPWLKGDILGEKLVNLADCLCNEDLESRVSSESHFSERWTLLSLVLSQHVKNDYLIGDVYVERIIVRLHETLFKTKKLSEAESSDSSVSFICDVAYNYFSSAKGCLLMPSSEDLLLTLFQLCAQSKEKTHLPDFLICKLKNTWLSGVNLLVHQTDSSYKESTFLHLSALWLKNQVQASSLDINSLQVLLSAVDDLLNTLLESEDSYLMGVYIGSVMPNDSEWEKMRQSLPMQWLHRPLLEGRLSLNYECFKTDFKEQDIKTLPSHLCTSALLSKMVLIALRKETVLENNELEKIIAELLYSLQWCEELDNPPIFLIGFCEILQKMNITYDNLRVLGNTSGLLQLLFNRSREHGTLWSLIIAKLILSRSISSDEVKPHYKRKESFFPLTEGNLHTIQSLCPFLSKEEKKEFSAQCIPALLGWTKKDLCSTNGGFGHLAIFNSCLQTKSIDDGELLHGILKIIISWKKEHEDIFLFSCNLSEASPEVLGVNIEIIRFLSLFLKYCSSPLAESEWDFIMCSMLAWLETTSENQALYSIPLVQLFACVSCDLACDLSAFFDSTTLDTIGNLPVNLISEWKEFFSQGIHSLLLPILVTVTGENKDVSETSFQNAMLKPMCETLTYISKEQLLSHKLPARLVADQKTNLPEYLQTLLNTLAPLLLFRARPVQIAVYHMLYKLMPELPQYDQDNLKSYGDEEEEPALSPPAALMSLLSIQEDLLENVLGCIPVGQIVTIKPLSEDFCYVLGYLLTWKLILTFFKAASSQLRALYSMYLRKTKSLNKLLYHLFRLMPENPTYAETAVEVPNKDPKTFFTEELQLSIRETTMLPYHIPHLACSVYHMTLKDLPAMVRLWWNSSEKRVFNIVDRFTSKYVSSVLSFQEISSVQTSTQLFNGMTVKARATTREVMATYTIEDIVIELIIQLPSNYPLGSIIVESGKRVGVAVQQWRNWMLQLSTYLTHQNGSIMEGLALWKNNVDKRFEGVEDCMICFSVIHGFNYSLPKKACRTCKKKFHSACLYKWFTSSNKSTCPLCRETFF", "log2 fold change": "-0.079 (inactive)"}, {"target": "LARP7 isoform 3 (UniProt Q4G0J3)", "sequence (Q4G0J3 whole entry, looked up)": "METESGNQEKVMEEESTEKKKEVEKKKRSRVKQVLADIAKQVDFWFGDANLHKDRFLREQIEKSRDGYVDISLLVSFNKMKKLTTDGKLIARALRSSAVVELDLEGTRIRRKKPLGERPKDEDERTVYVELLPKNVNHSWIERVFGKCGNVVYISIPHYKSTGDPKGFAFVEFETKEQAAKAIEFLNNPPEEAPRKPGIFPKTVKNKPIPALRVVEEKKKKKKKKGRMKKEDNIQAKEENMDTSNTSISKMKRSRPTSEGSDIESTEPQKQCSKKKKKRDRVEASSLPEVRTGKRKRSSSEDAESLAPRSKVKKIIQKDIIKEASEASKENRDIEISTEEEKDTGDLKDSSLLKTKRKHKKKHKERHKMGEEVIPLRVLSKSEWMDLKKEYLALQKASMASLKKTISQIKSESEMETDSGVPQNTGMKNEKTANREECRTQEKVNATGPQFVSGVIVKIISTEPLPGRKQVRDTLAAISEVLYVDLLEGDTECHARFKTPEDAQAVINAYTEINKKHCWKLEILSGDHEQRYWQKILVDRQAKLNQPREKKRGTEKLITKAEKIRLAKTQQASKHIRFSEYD", "log2 fold change": "0.01 (inactive)"}, {"target": "LNPK (UniProt Q9C0E8)", "log2 fold change": "-0.001 (inactive)"}, {"target": "MAP2K3 isoform 3 (UniProt P46734)", "sequence (P46734 whole entry, looked up)": "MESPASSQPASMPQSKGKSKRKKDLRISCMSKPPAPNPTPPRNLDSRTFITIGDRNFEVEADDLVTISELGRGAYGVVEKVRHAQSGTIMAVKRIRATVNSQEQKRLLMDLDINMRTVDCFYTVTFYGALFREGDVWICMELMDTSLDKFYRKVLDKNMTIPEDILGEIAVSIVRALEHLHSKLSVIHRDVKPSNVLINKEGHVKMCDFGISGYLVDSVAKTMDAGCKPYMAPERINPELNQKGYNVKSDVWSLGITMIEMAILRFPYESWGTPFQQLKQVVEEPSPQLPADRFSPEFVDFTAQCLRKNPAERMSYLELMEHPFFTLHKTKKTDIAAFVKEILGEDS", "log2 fold change": "-0.019 (inactive)"}, {"target": "MICU2 (UniProt Q8IYU8)", "sequence (Q8IYU8 whole entry, looked up)": "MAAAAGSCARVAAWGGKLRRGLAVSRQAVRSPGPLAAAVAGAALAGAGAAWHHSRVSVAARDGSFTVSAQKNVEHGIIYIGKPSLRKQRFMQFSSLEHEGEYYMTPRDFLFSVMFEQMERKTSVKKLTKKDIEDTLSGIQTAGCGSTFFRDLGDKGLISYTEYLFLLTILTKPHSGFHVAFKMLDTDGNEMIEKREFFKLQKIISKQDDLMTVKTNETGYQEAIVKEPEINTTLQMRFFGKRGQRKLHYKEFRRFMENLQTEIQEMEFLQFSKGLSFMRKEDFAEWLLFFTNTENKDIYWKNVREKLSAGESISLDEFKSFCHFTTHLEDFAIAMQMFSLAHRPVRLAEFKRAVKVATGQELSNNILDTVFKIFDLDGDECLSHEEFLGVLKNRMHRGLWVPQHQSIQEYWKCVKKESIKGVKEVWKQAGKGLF", "log2 fold change": "-0.052 (inactive)"}, {"target": "MGST3 (UniProt O14880)", "sequence (O14880 whole entry, looked up)": "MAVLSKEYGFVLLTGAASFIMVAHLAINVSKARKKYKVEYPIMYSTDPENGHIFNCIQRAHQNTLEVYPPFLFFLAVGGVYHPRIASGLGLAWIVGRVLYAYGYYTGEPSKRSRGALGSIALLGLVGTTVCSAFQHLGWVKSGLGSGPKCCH", "log2 fold change": "0.01 (inactive)"}, {"target": "KSR1 (UniProt Q8IVT5)", "log2 fold change": "-0.052 (inactive)"}, {"target": "IWS1 (UniProt Q96ST2)", "log2 fold change": "-0.024 (inactive)"}, {"target": "MFN1 (UniProt Q8IWA4)", "sequence (Q8IWA4 whole entry, looked up)": "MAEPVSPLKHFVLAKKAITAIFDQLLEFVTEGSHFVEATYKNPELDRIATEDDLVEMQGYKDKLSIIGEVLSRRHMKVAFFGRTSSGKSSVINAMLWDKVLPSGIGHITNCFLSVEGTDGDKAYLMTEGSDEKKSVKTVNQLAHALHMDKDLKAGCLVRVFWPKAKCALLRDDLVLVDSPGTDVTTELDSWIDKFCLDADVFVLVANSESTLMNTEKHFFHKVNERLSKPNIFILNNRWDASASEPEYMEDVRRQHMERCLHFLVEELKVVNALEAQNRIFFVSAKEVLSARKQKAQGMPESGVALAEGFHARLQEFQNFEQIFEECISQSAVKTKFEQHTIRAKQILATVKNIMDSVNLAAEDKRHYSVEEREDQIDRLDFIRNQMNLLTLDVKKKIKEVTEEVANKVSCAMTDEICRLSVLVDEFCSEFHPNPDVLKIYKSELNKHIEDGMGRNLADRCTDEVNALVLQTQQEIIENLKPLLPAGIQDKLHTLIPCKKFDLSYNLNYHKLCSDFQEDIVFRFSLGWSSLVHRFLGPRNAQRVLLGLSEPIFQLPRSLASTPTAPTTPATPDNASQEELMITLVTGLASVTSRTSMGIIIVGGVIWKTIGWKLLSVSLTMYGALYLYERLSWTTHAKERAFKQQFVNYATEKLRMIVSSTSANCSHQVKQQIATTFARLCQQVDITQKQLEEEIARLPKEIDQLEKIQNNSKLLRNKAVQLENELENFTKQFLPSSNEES", "log2 fold change": "-0.005 (inactive)"}, {"target": "MARK3 (UniProt P27448)", "log2 fold change": "-0.125 (inactive)"}, {"target": "MDC1 (UniProt Q14676)", "log2 fold change": "0.037 (inactive)"}, {"target": "MAP4 (UniProt E7EVA0)", "log2 fold change": "-0.014 (inactive)"}]}, {"compound": "Cc1nc(Nc2n[nH]c3c2CN(C(=O)N[C@H](CN(C)C)c2ccccc2)C3(C)C)c2sccc2n1", "experiment": "log2 fold change, soluble protein after heating vs DMSO (PISA); higher = thermal stabilisation; K562 cells, 10 uM, 30 min; active = over 0.2 and 3.5 SD of the protein, either way, in both replicates (recomputed)", "how_it_was_run": "as §1", "values": [{"target": "LUC7L2 (UniProt Q9Y383)", "log2 fold change": "-2.75 (active)"}, {"target": "ILF3 isoform 7 (UniProt Q12906)", "log2 fold change": "0.244 (inactive)"}, {"target": "MAGOHB (UniProt Q96A72)", "log2 fold change": "-0.042 (inactive)"}, {"target": "KDM5D isoform 3 (UniProt Q9BY66)", "log2 fold change": "-0.054 (inactive)"}, {"target": "LIMD1 (UniProt Q9UGP4)", "log2 fold change": "-0.085 (inactive)"}, {"target": "MED1 (UniProt Q15648)", "log2 fold change": "0 (inactive)"}, {"target": "MCL1 (UniProt Q07820)", "log2 fold change": "-0.053 (inactive)"}, {"target": "LIMA1 isoform 4 (UniProt Q9UHB6)", "log2 fold change": "-0.112 (inactive)"}, {"target": "LMBRD1 (UniProt Q9NUN5)", "log2 fold change": "-0.062 (inactive)"}, {"target": "KIF13A (UniProt Q9H1H9)", "log2 fold change": "-0.01 (inactive)"}, {"target": "MARCKSL1 (UniProt P49006)", "sequence (P49006 whole entry, looked up)": "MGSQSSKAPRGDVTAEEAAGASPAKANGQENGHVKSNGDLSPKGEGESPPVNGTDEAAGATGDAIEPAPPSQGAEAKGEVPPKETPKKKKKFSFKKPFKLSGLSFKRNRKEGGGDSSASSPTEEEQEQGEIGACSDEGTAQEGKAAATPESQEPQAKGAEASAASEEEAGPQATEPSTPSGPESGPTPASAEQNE", "log2 fold change": "0.014 (inactive)"}, {"target": "LARP4 isoform 4 (UniProt Q71RC2)", "log2 fold change": "-0.147 (inactive)"}, {"target": "KIF21A isoform 4 (UniProt Q7Z4S6)", "log2 fold change": "0.083 (inactive)"}, {"target": "LEMD3 (UniProt Q9Y2U8)", "log2 fold change": "-0.026 (inactive)"}, {"target": "MAP3K7 (UniProt O43318)", "log2 fold change": "-0.028 (inactive)"}, {"target": "MAPKAPK3 (UniProt Q16644)", "log2 fold change": "-0.03 (inactive)"}, {"target": "MAPK14 isoform 2 (UniProt Q16539)", "log2 fold change": "0.176 (inactive)"}, {"target": "ITIH4 (UniProt Q14624)", "log2 fold change": "0.194 (inactive)"}, {"target": "MAGEA9 (UniProt P43362)", "log2 fold change": "-0.006 (inactive)"}, {"target": "IMMT isoform 4 (UniProt Q16891)", "log2 fold change": "0.004 (inactive)"}, {"target": "MEPCE (UniProt Q7L2J0)", "log2 fold change": "-0.337 (active)"}, {"target": "LSS (UniProt P48449)", "log2 fold change": "0.047 (inactive)"}, {"target": "LONP2 (UniProt Q86WA8)", "log2 fold change": "-0.187 (inactive)"}, {"target": "KDM3B (UniProt Q7LBC6)", "log2 fold change": "-0.098 (inactive)"}, {"target": "LARP4B (UniProt Q92615)", "log2 fold change": "-0.192 (inactive)"}, {"target": "LDLR (UniProt P01130)", "log2 fold change": "-0.027 (inactive)"}, {"target": "IRF2BPL (UniProt Q9H1B7)", "log2 fold change": "-0.034 (inactive)"}, {"target": "LTN1 isoform 3 (UniProt O94822)", "log2 fold change": "-0.031 (inactive)"}, {"target": "LARP7 isoform 3 (UniProt Q4G0J3)", "log2 fold change": "-0.298 (active)"}, {"target": "LNPK (UniProt Q9C0E8)", "log2 fold change": "-0.009 (inactive)"}, {"target": "MAP2K3 isoform 3 (UniProt P46734)", "log2 fold change": "0.021 (inactive)"}, {"target": "MICU2 (UniProt Q8IYU8)", "log2 fold change": "-0.067 (inactive)"}, {"target": "MGST3 (UniProt O14880)", "log2 fold change": "0.012 (inactive)"}, {"target": "KSR1 (UniProt Q8IVT5)", "log2 fold change": "-0.303 (inactive)"}, {"target": "IWS1 (UniProt Q96ST2)", "log2 fold change": "0.092 (inactive)"}, {"target": "MFN1 (UniProt Q8IWA4)", "log2 fold change": "-0.05 (inactive)"}, {"target": "MARK3 (UniProt P27448)", "log2 fold change": "-0.718 (active)"}, {"target": "MDC1 (UniProt Q14676)", "log2 fold change": "0.02 (inactive)"}, {"target": "MAP4 (UniProt E7EVA0)", "log2 fold change": "0.015 (inactive)"}]}]}
